Screens deposited in PubChem by National Center for Advancing Translational Sciences (NCATS).
Rows were chosen to be rich in hits. Some 1.3% of all compounds tested hit in one or more screens of this group.
AmpC inh no detg: qHTS Inhibitors of AmpC Beta-Lactamase (assay without detergent); 330,000 tested, 0.52% active; AID 485341, 2010; AmpC nitrocefin hydrolysis, absorbance 480 nm, 0.0001% Triton; P00811; Potency, µM (titrated, usually from 57.1 µM), without a hit: at the highest dose activity change, negative = inhibition, hits mostly inhibitors;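 note: plate controls were no compound for no effect and no enzyme for full effect; nearly all actives have a fitted effect of over 20% in size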
Target sequence (P00811 whole entry, looked up): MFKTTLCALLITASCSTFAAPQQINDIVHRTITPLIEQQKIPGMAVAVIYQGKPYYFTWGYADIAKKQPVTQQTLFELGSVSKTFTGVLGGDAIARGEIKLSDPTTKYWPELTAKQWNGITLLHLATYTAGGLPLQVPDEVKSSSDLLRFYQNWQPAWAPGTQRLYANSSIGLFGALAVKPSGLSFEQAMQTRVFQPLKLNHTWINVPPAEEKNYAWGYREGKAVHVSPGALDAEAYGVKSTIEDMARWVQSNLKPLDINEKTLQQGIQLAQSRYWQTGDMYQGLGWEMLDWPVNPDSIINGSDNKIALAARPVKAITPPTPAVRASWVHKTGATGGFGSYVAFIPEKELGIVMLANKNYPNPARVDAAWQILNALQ
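AmpC (5.3 nM in the dispensed reagent) in 20 mM phosphate pH 7.0 with 0.01% (detergent screen) or 0.0001% Triton X-100 was preincubated with compounds for 15 min at room temperature. Nitrocefin was then added from an 800 uM solution, and hydrolysis was followed at 480 nm.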
AmpC detergent: qHTS Inhibitors of AmpC Beta-Lactamase (assay with detergent) | AmpC hydrolysis of nitrocefin, absorbance 480 nm, 0.01% Triton | Potency, µM (series often up to 114 µM), for the others: at the highest dose activity change, negative = inhibition, actives largely listed as inhibitors | 370,000 tested, 0.041% active;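 note: 0% = no-compound wells and -100% = no-enzyme wells; nearly all actives have a fitted effect of over 25% in size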
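AmpC (5.3 nM in the dispensed reagent) in 20 mM phosphate pH 7.0 with 0.01% (detergent screen) or 0.0001% Triton X-100 was preincubated with compounds for 15 min at room temperature. Nitrocefin was then added from an 800 uM solution, and hydrolysis was followed at 480 nm.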
VACV mCherry inh: qHTS for Stage-Specific Inhibitors of Vaccinia Orthopoxvirus: mCherry Reporter Primary qHTS. Vaccinia virus mCherry reporter infection, fluorescence. Potency, µM (highest dose often 36.5 µM), for inactives: at the highest dose activity change, negative = inhibition, hits mostly inhibitors. 310,000 tested, 0.63% active. AID 720579, 2013; calls by dose curve; tested in A549 cells; note: % is set by controls: 0 for no effect and ±100 for the full control effect; nearly all actives have a fitted effect of over 35% in size
SARS PLP yeast: qHTS of Yeast-based Assay for SARS-CoV PLP. S. cerevisiae expressing SARS-CoV PLpro, growth rescue. Potency, µM (series often up to 32.9 µM), without a hit: at the highest dose activity, positive = growth rescue, most hits filed as activators. 330,000 tested, 0.19% active. AID 485353, 2010; calls by dose curve; note: 0% is about no effect; nearly all actives have a fitted effect of over 55% in size
AMA1 RON2 block: qHTS for Inhibitors of AMA1-RON; Towards Development of Antimalarial Drug Lead: Primary Screen | AlphaScreen AMA1-biotinylated RON2 peptide binding | AID 720542, 2013 | Plasmodium falciparum AMA1 (3D7) - RON2 peptide interaction | 360,000 tested, 0.2% active | Potency, µM (doses to about 58.2 µM), inactives show at the highest dose activity change, negative = inhibition, most hits filed as inhibitors;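 note: 0% = vehicle wells and -100% = peptide control; nearly all actives have a fitted effect of over 45% in size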
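AMA1 (3D7) with his tag at 25 nM final met compounds first, then biotinylated RON2 peptide at 25 nM; detection used donor plus acceptor beads, 10 µg/mL apiece, read by AlphaScreen after 30 min at room temperature.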
VACV Venus inh: qHTS for Stage-Specific Inhibitors of Vaccinia Orthopoxvirus: Venus Reporter Primary qHTS. AID 720580, 2013. 330,000 tested, 0.46% active. Vaccinia virus Venus reporter expression, fluorescence. Potency, µM (doses to about 36.5 µM), without a hit: at the top dose activity change, negative = inhibition, hits mostly inhibitors; calls by dose curve; tested in A549 cells; note: % is set by controls: 0 for no effect and ±100 for the full control effect; nearly all actives have a fitted effect of over 30% in size
* = called active by the depositor; i = inactive; ? = inconclusive; . = not tested or not shown; ! = a repeat was not active; [ ] = dose if it differs, or a comment. Unless noted, calls come from the whole dose curve; as a rule, active = well fitted curve in the direction sought with a large enough effect; inconclusive = small, poorly fitted or top-dose-only effect, or another doubt; inactive = no such curve, though single readings can be large; an effect the other way counts as inactive or inconclusive. Potency is the fitted concentration of half-maximal effect.

SMILES | AmpC inh no detg | AmpC detergent | VACV mCherry inh | SARS PLP yeast | AMA1 RON2 block | VACV Venus inh
CCCOc1ccc(C(=O)NNC(=S)NC(=O)c2ccco2)cc1 | -21.4% | -3.1% | 11.2µM* | 0.0% | 77.9% | ?
CCc1ccccc1NC(=O)CSc1nc2c(oc3ccccc32)c(=O)n1-c1ccccc1F | . | -0.7% | -4.8%[7.34 µM] | . | . | -3.7%[7.34 µM]
CCCOc1ccc(C(=O)Nc2cccc(-c3nc4ccccc4[nH]3)c2)cc1 | . | 2.5% | 18.1% | . | . | -20.8%
CCOC(=O)c1c(NC(=O)C2C3CCC(O3)C2C(=O)O)sc(C)c1-c1ccc(C)cc1 (stereo not given) | -42.8% | -8.7% | . | ? | -4.3% | 11.2µM*
CCOc1ccc(CCN2C(=S)N([C@@H](CC(C)C)CN3CCCC3CN3C(=S)NC[C@@H]3Cc3ccc(O)cc3)C[C@@H]2Cc2ccc(O)cc2)cc1 (stereo not given in full) | . | . | ? | . | 11.3% | 10µM*
CCCN(CC(=O)Nc1cccc(Br)c1)CC(=O)Nc1ccc(F)c(F)c1F | -5.4% | -1.4% | -28.7% | -21.8% | 43.9% | ?
CC(=O)NCC(=O)NCC1Cc2cc(C)cc(-c3ccccn3)c2O1 (stereo not given) | . | . | 4.7% | . | . | 4.3%
CCOC(=O)N1CCC(NC(=O)c2ccc(CO)c(C(=O)NC3CCN(C(=O)OCC)CC3)c2)CC1 | 13.1% | ? | i | -1.2% | -2.5% | -10.3%
Cn1nc(-c2ccc(F)cc2)nc2c(=O)n(C)c(=O)nc1-2 | . | . | 0.631µM* | . | . | 2.82µM*
O=C(O)CSc1cc(NS(=O)(=O)c2ccc(Cl)cc2)c2ccccc2c1O | -45.8% | 4.7% | 14.1µM* | -12.0% | -22.3% | ?
CC(C)C(NS(C)(=O)=O)c1nnc2n1CCN(Cc1ccnc3ccccc13)CC2 (stereo not given) | . | . | -17.7% | . | . | -6.4%
CC(C)NCC(O)Cn1c2c(c3ccccc31)CCc1c-2cnn1-c1ccccc1 (stereo not given) | 136.9% | -13.5% | . | -2.5% | -11.7% | 11.2µM*
CC(Sc1ncnc2sccc12)C(=O)Nc1ccc(S(=O)(=O)N2CCOCC2)cc1 (stereo not given) | . | . | 15.8µM* | . | -11.7%[11.6 µM] | ?
CCOc1cc(OCC)cc(C(=O)Nc2cccc(-c3nc4ccccc4[nH]3)c2)c1 | . | -5.5% | 11.2µM* | . | . | 11.2µM*
Cc1cnc(C)c(-c2cccc3c2OC(CNC(=O)/C=C/c2ccncc2)C3)n1 (stereo not given) | . | . | -11.9% | . | . | 1.2%
COc1ccc(NC(=O)CSc2cn[nH]n2)cc1OC | -1.9% | 1.5% | -23.0% | -1.6% | -5.1% | -18.4%
CCN(CC)c1ccc(/C=N/NC(=O)c2ccco2)c(O)c1 | -41.0% | -10.2% | . | -6.7% | 99.8% | .
Cc1cc(C)n2nc(-c3cccnc3)nc2n1 | -15.6% | -14.7% | . | -7.5% | 1.4% | -1.6%
CN(C)c1ccc(N=Nc2ccnc3ccccc23)cc1 | . | . | i | . | . | -12.2%
O=C(CNC(=O)c1ccccc1O)N/N=C/c1cc(Br)ccc1OC(=O)/C=C/c1ccco1 | 3.16µM* | -13.8% | ? | 31.6% | 18.2% | -22.4%
C=CCc1ccc(OC)cc1 | -4.3% | 4.0% | 2.24µM*! | 0.2% | 9.3% | 3.98µM*!
CCN(c1ccccc1)S(=O)(=O)c1ccc(NC(=S)NC(=O)c2cccs2)cc1 | 14.1µM* | 1.0% | -8.7%[1.46 µM] | 3.5% | 94.2% | ?
CC(=O)Oc1cc2cccc(OC(C)=O)c(=O)c2c(OC(C)=O)c1OC(C)=O | -49.9% | ? | -16.1% | 8.91µM* | 1.78µM* | 4.6%
COC(=O)N/N=C/c1cn(Cc2ccc(F)cc2)c2ccccc12 | -1.3% | 1.8% | . | 0.6% | -1.1% | .
C#CCOCCOCCOCCNc1nc(N2CCN(C(=O)CCCCCCCCCCNC(=O)[C@@H](CCSC)n3cc(CCO)nn3)CC2)nc(N2CCN(C(=O)CCCCCCCCCCNC(=O)[C@H](CCCN=C(N)N)n3cc(C[C@@H](C)CC)nn3)CC2)n1 | 266.0% | 2.6% | ? | 10.6% | ? | 10µM*
SMILES | AmpC inh no detg | AmpC detergent | VACV mCherry inh | SARS PLP yeast | AMA1 RON2 block | VACV Venus inh
NC1=NC[C@H](CC2CCCCC2)N1CCc1cc(C(F)(F)F)cc(C(F)(F)F)c1 | 66.3% | 1.6% | ? | -6.6% | 4.6% | 10µM*
O=S(=O)(c1ccc2ccccc2c1)N1CCN(c2ccc(O)cc2)CC1 | 10µM* | . | . | -11.8% | -25.8% | .
N=C1/C(=C\c2ccc(-c3cccc(Cl)c3)o2)C(=O)N=C2SC=C(c3ccccc3)N12 | 15.8µM* | -6.8% | -14.0% | 8.3% | 20.6% | 9.5%
Cc1nn(-c2ccccn2)c2c1-c1nc(N)sc1CC2 | . | . | 20.4% | . | . | 2.4%
CC(C)c1c(C(=O)NCCN2CCOCC2)cnn1-c1nccc(-c2ccco2)n1 | . | . | -3.2% | . | . | 0.0%
COCC1CCCN(Cc2ccc3c(c2)CN(C(=O)c2cn4ccc(C)cc4n2)CCO3)C1 (stereo not given) | . | . | -8.0% | . | . | -0.5%
Cn1nc(-c2cccnc2)nc2c(=O)n(C)c(=O)nc1-2 | . | . | 3.16µM* | . | . | 2.51µM*
COc1ccc(S(=O)(=O)N2Cc3ccccc3CC2C(=O)Nc2cccc(C)c2)cc1OC (stereo not given) | . | 23.0% | 1.6% | . | . | 5.0%
O=C(Nc1ccc(F)cc1Cl)n1ncc2cc(Cl)ccc21 | . | 3.1% | -6.8% | . | . | -20.0%
Cc1ccc(C)c(CN2CCC3(CCC(CNC(=O)c4ccnn4C)O3)CC2)c1 (stereo not given) | . | . | -18.4% | . | . | -17.2%
CCOc1ccccc1NC(=O)CSc1ccc2nnc(CCNS(=O)(=O)c3ccccc3)n2n1 | . | 5.4% | -10.4% | . | . | -2.6%
COc1ccc(CN(C(=O)CSc2nnc(-c3ccc(F)cc3)o2)c2ccc(F)cc2)cc1 | -13.8% | -14.4% | ? | -5.9% | 0.9% | -27.0%
Cc1ccc(CN(C(=O)COc2cc(C)c(Cl)c(C)c2)c2ccccn2)o1 | . | -0.2% | -5.5% | . | . | 4.7%
COc1cc(NS(=O)(=O)c2ccc(-c3cc(C)no3)cc2)cc(OC)c1 | . | 12.5% | ? | . | . | ?
Cc1ccc(O)c(-c2[nH]ncc2C(=O)c2ccc(Br)cc2)c1 | 5.01µM* | -0.7% | . | -3.0% | 119.7% | .
N=C1/C(=C\c2ccc(-c3ccc(C(=O)O)cc3)o2)C(=O)N=C2SC=C(c3ccccc3)N12 | -27.8% | -0.4% | 1.8%[7.34 µM] | 0.9% | 6.2% | 2.4%[7.34 µM]
C=CCn1c(SCC(=O)c2ccc(CNC(C)=O)o2)nc2ccccc2c1=O | 39.6% | -0.8% | . | 16.0% | -1.2% | 1.26µM*
CCCn1nnc(NC(=S)NC(=O)Cc2ccccc2)n1 | 104.1% | ? | 2.24µM* | 0.2% | 88.2% | ?
CC(C)C[C@@H](CN1CCCC1CN1C(=S)NC[C@@H]1Cc1ccc(O)cc1)N1C[C@H](Cc2ccc(O)cc2)N(CC2CCCCCC2)C1=S (stereo not given in full) | . | . | 6.31µM* | . | 11.6% | 11.2µM*
OC1(c2cccnc2)CCN(Cc2ccc3c(c2)CN(Cc2cccc(C(F)(F)F)c2)CCO3)CC1 | . | . | -27.4% | . | . | -23.5%
COCCN(C)Cc1nc(C(c2ccccc2)c2ccccc2)no1 | 91.6% | 1.3% | . | 1.8% | -6.9% | .
